# Laboratory results published in PubChem BioAssay (NCI).
# The panel holds about 83,000 compounds, 20% with a hit somewhere; the sample as a whole holds those more often.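 Results are percent growth after 48 hours of single-concentration exposure. 100 means growth as in untreated cells, lower positive values show inhibition; negative values down to -100 show cell death.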 Calls of active or inactive are those of the source. The calls were made as follows: active = growth percent below 10; inactive = the rest.
# Tested on: HCT-116 colon
# Assay: NCI-60 one-dose screen, 48 h (100 = growth as untreated, 0 = no growth, -100 = all killed)
# Details: 10 µM
row,Compound,growth
1,CCN(CC)c1ccc(/C=C2\SC(=O)C(Nc3nnc(-c4cccnc4SCc4ccccc4)o3)C2=O)cc1 (centres undefined),5.84% (active)
2,O=C(N/N=C/c1ccc([N+](=O)[O-])cc1)c1ccccc1Nc1cccc(C(F)(F)F)c1,53.9% (inactive)
3,CC(=O)[C@H]1CC[C@]2(C)[C@@H]1CC[C@@H]1[C@@]3(C)CC(CCC#N)(CCC#N)C(=O)C(C)(C)[C@@H]3CC[C@]12C,96% (inactive)
4,Cc1cc(CSc2ccccc2C(=O)N2CC=C(c3ccccc3)CC2)on1,93.1% (inactive)
5,N#Cc1ccc(C(=O)CSc2nccc(Nc3ccc(C(=O)O)cc3)n2)cc1,108% (inactive)
6,COc1ccc2nc3cc(Cl)ccc3c(Nc3cc(CN4CCCC4)c(O)c(CN4CCCC4)c3)c2n1,6.62% (active)
7,O=C(N/N=C/c1ccc(Cl)cc1)c1ccc(Cc2n[nH]c(=O)c3cccnc23)cc1,94.5% (inactive)
8,O=S(=O)(Oc1ccc(-c2ccc3sccc3c2)cc1)c1ccc(F)cc1,102% (inactive)
9,CNC(=O)c1c(I)c(NC(C)=O)c(I)c(C(=O)O)c1I,121% (inactive)
10,C/C(=N\O)c1ccc(NC(=O)CSc2nnc(-c3ccccc3)n2-c2ccccc2)cc1,28.6% (inactive)
11,COc1ccc(/C=C2/SC(=S)NC2=O)c(OC)c1OC,85.8% (inactive)
12,C[C@]12CC[C@@H]3c4ccc(O)cc4CC[C@H]3[C@@H]1CC[C@@H]2NS(=O)(=O)c1ccc(C(F)(F)F)cc1,18.5% (inactive)
13,NS(=O)(=O)c1ccc(Br)cc1,81.4% (inactive)
14,CNS(=O)(=O)Oc1ccc(-c2ccc3occc3c2)cc1,95.5% (inactive)
